Source: PubChem BioAssay
Calls of active or inactive are those of the source.

Experiments:
[1] = tested on: Plasmodium falciparum Sir2 (PF13_0152, Sir2A); assay: Plasmodium falciparum Sir2A binding compounds – biochemical, small-molecule microarray, 635 nm fluorescence, primary screen (AID 1098); conditions: fluorescence 635 nm, higher = more signal;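 also: score merges spot fluorescence intensity with its signal-to-noise ratio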
[2] = probe aDKK1 binding to arrayed compounds – biochemical, biotinylated probe, 635/667 nm fluorescence, primary screen (AID 1099); conditions: small-molecule microarray, higher = more signal;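 also: score merges 667nm spot fluorescence with signal to noise across triplicate slides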
[3] = probe aCHRDL2 binding to arrayed compounds – biochemical, biotinylated probe, 635/667 nm fluorescence, primary screen (AID 1100); conditions: small-molecule microarray, higher = more signal
[4] = change in splice reporter luminescence, either direction, cell-based, HEK293, spliceosome inhibition project, primary screen (AID 1101); conditions: HEK293 splicing luciferase reporter, 24 h, higher = more signal, called active from +8 up or from −8 down;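 also: HEK293 cells carrying a splicing-competent luciferase reporter gene; test concentration not given here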
[5] = biological target: Fibroblast growth factor 10 (Homo sapiens) (UniProt O15520); assay: compounds binding fibroblast growth factor 10 – biochemical, small-molecule microarray, 635 nm fluorescence, primary screen (AID 1102); conditions: FGF10 binding, fluorescence 635 nm, higher = more signal
[6] = tested on: glycogen synthase kinase-3 (GSK3A per assay name; protocol says GSK3B); assay: compounds binding glycogen synthase kinase-3 – biochemical, small-molecule microarray, 635 nm fluorescence, GSK3A, primary screen (AID 1103); conditions: fluorescence 635 nm, higher = more signal; also: the record names both GSK3A and GSK3B
[7] = biological target: Epidermal growth factor receptor (Homo sapiens) (UniProt P00533); assay: compounds binding epidermal growth factor receptor – biochemical, small-molecule microarray, 635 nm fluorescence, primary screen (AID 1104); conditions: EGFR binding, higher = more signal;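 also: score merges 667 nm emission intensity with spot signal to noise over triplicate slides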
[8] = biological target: Follistatin-related protein 3 (Homo sapiens) (UniProt O95633); assay: compounds binding follistatin-related protein 3 – biochemical, small-molecule microarray, 635 nm fluorescence, primary screen (AID 1105); conditions: FSTL3 binding, higher = more signal;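 also: score merges emission near 667 nm and signal to noise per printed spot across three slides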
[9] = biological target: Dickkopf-related protein 1 (Homo sapiens) (UniProt O94907); assay: small molecules binding DKK1 protein – biochemical, small-molecule microarray, 635 nm fluorescence scan, primary screen (AID 1106); conditions: higher = more signal;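 also: score merges emission near 667 nm with signal to noise over three replicate slides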
[10] = tested on: Inhibin beta A chain (activin A); assay: small molecules binding activin A – biochemical, small-molecule microarray, 635 nm fluorescence scan, primary screen (AID 1107); conditions: INHBA, higher = more signal;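 also: mouse activin A protein probed at 4.33 µg/mL on printed slides; score merges bound-protein fluorescence near 667 nm with spot signal-to-noise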
[11] = tested on: Human papillomavirus type 1a protein E7 (residues 44-93); assay: small molecules binding HPV E7 44-93 – biochemical, small-molecule microarray, residues 44-93, 635 nm fluorescence, primary screen (AID 1108); conditions: fluorescence 635 nm, higher = more signal;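 also: E7 fragment applied at 1 µg/mL in TBST for 1 h at 4 C; score combines spot fluorescence with its signal to noise ratio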
[12] = hepatitis C replication reporter changes, two-sided – Huh7 cells, luciferase reporter, HCV replication inhibitor project, primary screen (AID 1109); conditions: Huh7 HCV replicon luciferase reporter, 48 h; higher = more signal;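 also: huh7 hepatoma cells harbouring a luciferase neomycin HCV replicon reporter; luciferase luminescence as measure of HCV replicon replication; test concentration not given here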
[13] = biological target: Left-right determination factor 2 (Homo sapiens) (UniProt O00292); assay: small molecules binding LEFTY2 protein – biochemical, small-molecule microarray, 635 nm fluorescence scan, primary screen (AID 1110); conditions: higher = more signal
[14] = biological target: Calmodulin-1 (Homo sapiens) (UniProt P0DP23); assay: small molecules binding calmodulin-1 with EGTA – biochemical, small-molecule microarray, Cy5-labelled CALM1, profiling panel (AID 1111); conditions: Cy5-CALM1 binding fluorescence, higher = more signal;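 also: labelled calmodulin applied in Tris saline Tween buffer holding calcium plus EGTA and DTT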
[15] = biological target: Calmodulin-1 (Homo sapiens) (UniProt P0DP23); assay: small molecules binding Ca-loaded calmodulin-1 – biochemical, small-molecule microarray, Cy5-labelled CALM1, plus calcium, artefact control for SMM control-protein annotation, profiling panel (AID 1112); conditions: Cy5-CALM1 binding fluorescence, higher = more signal;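 also: score merges spot fluorescence with signal to noise from triplicate slides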
[16] = probe aWnt5a binding to arrayed compounds – biochemical, biotinylated probe, 635/667 nm fluorescence, primary screen (AID 1113); conditions: small-molecule microarray, higher = more signal;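 also: score merges 667 nm fluorescence intensity with signal-to-noise per printed feature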
[17] = probe aShh binding to arrayed compounds – biochemical, biotinylated probe, 635/667 nm fluorescence, primary screen (AID 1114); conditions: small-molecule microarray, higher = more signal;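 also: probe is biotin-labelled aShh protein from a stem cell growth factor screen; measures binding of labelled protein to compounds printed on the slide; score merges feature fluorescence at 667 nm with signal-to-noise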
[18] = probe aNog binding to arrayed compounds – biochemical, biotinylated probe, 635/667 nm fluorescence, primary screen (AID 1115); conditions: small-molecule microarray, higher = more signal;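 also: probe is biotinylated aNog protein used at 0.15 µg/mL for 1 h at 4 C; z-score combines 667 nm fluorescence of each spot with its signal to noise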
[19] = biological target: Torsin-1A-interacting protein 1 (Homo sapiens) (UniProt Q5JTV8); assay: compound microarray binding of lysate hLAP1 – cell lysate, small-molecule microarray, COS7 lysate, 635/667 nm fluorescence, primary screen (AID 1116); conditions: 635 nm fluorescence, higher = more signal
[20] = biological target: Alpha-bungarotoxin (Bungarus multicinctus) (UniProt P60615); assay: compounds binding labelled alpha-BTX control protein – biochemical, small-molecule microarray, Alexa647 label, 635/667 nm fluorescence, artefact control for SMM control protein annotation, profiling panel (AID 1117); conditions: alpha-BTX-A647 binding fluorescence, higher = more signal
Sequence of Alpha-bungarotoxin (Bungarus multicinctus) (P60615 whole entry, looked up): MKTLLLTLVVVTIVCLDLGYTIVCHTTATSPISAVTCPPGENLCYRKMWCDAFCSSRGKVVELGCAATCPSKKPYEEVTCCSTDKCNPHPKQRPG

Sequence of Fibroblast growth factor 10 (Homo sapiens) (O15520 whole entry, looked up): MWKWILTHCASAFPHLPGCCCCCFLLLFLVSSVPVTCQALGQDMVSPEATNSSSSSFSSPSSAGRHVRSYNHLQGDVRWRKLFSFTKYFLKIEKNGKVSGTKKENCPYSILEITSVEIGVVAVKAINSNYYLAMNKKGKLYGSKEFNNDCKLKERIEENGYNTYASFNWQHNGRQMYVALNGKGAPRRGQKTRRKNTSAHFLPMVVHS
Sequence of Dickkopf-related protein 1 (Homo sapiens) (O94907 whole entry, looked up): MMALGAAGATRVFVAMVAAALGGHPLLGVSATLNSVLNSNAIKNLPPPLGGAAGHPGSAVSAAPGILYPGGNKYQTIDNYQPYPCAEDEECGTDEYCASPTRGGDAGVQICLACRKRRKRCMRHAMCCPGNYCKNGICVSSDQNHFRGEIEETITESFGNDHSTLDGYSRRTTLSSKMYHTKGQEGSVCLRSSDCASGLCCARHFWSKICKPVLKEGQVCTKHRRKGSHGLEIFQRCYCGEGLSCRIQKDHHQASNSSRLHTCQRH
Sequence of Follistatin-related protein 3 (Homo sapiens) (O95633 whole entry, looked up): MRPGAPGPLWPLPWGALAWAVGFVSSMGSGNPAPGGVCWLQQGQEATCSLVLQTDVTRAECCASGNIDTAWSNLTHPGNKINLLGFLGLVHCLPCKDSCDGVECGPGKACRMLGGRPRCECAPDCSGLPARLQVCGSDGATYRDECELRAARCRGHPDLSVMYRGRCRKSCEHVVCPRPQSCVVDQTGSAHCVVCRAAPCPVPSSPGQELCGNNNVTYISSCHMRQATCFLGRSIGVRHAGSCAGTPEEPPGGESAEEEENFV
Sequence of Epidermal growth factor receptor (Homo sapiens) (P00533 whole entry, looked up): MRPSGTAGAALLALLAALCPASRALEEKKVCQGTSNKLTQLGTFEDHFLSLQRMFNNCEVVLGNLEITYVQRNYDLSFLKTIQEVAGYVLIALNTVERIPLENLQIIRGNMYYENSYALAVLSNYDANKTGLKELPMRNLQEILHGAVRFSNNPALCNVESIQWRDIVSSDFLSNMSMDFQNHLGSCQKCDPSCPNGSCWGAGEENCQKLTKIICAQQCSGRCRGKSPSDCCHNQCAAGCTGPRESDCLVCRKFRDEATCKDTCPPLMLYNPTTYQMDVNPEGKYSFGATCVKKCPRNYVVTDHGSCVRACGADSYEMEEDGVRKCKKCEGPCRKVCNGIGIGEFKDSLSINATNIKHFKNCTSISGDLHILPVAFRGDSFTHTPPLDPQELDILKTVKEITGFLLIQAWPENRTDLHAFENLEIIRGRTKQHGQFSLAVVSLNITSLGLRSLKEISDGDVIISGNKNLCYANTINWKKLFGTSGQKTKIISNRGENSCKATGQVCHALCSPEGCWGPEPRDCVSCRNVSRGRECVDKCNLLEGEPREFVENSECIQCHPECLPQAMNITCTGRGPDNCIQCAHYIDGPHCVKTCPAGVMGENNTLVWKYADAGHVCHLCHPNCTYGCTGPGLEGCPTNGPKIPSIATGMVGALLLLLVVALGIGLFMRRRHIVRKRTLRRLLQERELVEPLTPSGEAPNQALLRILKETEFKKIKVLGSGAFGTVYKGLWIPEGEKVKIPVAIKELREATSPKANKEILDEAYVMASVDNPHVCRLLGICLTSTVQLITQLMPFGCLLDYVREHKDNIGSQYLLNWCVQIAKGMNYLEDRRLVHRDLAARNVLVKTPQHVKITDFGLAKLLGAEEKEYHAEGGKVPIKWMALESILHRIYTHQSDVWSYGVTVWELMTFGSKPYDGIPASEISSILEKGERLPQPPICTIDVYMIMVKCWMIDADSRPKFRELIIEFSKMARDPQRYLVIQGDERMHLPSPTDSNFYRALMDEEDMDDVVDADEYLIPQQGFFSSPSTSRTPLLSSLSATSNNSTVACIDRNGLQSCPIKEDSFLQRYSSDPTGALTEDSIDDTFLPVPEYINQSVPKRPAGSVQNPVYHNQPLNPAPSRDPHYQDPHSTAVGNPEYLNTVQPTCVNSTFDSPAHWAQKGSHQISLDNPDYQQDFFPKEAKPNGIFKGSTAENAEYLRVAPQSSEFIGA
Sequence of Torsin-1A-interacting protein 1 (Homo sapiens) (Q5JTV8 whole entry, looked up): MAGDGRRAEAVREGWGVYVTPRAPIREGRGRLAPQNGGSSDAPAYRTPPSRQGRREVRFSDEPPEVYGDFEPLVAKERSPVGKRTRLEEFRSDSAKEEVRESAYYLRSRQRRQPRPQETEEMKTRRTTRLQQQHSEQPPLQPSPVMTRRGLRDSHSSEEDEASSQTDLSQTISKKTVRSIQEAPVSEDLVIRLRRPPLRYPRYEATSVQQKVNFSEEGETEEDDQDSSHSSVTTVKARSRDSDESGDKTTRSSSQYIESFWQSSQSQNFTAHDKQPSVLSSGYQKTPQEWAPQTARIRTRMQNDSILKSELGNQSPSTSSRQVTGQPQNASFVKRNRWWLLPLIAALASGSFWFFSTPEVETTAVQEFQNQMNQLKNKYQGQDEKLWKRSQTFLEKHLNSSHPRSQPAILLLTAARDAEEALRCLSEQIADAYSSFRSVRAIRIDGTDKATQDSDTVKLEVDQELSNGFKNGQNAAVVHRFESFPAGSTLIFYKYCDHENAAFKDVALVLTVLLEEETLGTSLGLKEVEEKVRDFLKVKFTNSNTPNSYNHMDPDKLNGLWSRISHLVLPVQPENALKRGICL
Sequence of Left-right determination factor 2 (Homo sapiens) (O00292 whole entry, looked up): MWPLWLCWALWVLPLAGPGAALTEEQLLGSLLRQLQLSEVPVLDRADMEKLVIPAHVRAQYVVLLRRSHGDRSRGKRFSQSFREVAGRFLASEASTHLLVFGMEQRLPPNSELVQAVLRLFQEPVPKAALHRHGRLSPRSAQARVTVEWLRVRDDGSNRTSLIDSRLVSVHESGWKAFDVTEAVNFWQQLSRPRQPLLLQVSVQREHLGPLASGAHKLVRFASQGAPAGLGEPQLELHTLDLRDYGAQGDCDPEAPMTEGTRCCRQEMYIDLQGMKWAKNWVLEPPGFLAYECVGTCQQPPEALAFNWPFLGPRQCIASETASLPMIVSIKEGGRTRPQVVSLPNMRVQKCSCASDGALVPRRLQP

| Structure (SMILES) | composite z-score [1] | composite z-score [2] | composite z-score [3] | z-score [4] | composite z-score [5] | composite z-score [6] | composite z-score [7] | composite z-score [8] | composite z-score [9] | composite z-score [10] | composite z-score [11] | z-score [12] | composite z-score [13] | composite z-score [14] | composite z-score [15] | composite z-score [16] | composite z-score [17] | composite z-score [18] | composite z-score [19] | composite z-score [20] |
| --- | --- | --- | --- | --- | --- | --- | --- | --- | --- | --- | --- | --- | --- | --- | --- | --- | --- | --- | --- | --- |
| CC(C)NC(=O)[C@@]1(c2ccc([N+](=O)[O-])cc2)CC(=O)N(C(C)C)[C@@H]1c1ccc(CO)cc1 | -0.277 | -0.247 | 1.07 | -0.64 (inactive) | -0.907 | -0.153 | -0.761 | -0.867 | -1.56 | -1.45 | 0.559 | -0.176 | -1.86 | -0.678 | -0.56 | -0.197 | 0.0899 | -0.311 | -0.534 | -0.125 |
| C=C(C(=O)CC[C@@H](OC(=O)c1cccnc1)c1ccc(CO)o1)C(C)C | 0.392 | -0.174 | -0.36 | 1.38 (inactive) | 1.16 | 0.803 | 0.152 | 0.933 | 0.479 | 1.04 | 1.03 | -1.24 | 0.46 | -0.478 | -0.835 | -0.139 | -0.0701 | 0.337 | 1.35 | 0.346 |
| CC(C)C(CO)N1C(=O)[C@@H]2[C@H]3C(=O)OCC=C[C@H]3OC23C=CCN(c2ccc4ccccc4c2)C(=O)[C@@H]13 (stereo not given in full) | 0.233 | -0.387 | 0.343 | 0.0617 (inactive) | -0.617 | -1.15 | -1.04 | -1.3 | -0.688 | -0.141 | -0.177 | -0.453 | -0.425 | -0.468 | -0.367 | -0.148 | -0.283 | -0.463 | -1.05 | -0.256 |
| [N-]=[N+]=NCc1ccccc1[C@@H]1OC(c2ccc(OCCCO)cc2)=N[C@]1(Cc1ccccc1N=[N+]=[N-])C(N)=O | 1.48 | 0.367 | 1.16 | 0.352 (inactive) | 1.38 | 1.27 | -0.0099 | 0.995 | 0.259 | 1.06 | 1.43 | -0.613 | -0.0808 | 2.02 | 1.11 | -0.0478 | 0.593 | 1.49 | 0.804 | 2.66 |
| O=C1OCCC=C[C@H]2OC34C=CCN(CCN5CCOCC5)C(=O)[C@H]3N(CCO)C(=O)[C@@H]4C12 (stereo not given in full) | -0.378 | -0.507 | -0.771 | -0.197 (inactive) | 0.217 | -0.594 | -0.803 | -0.0836 | 0.794 | 0.612 | -1.74 | 0.18 | 0.601 | -1.72 | -1.21 | -0.181 | -0.338 | -0.467 | 0.0029 | -1.01 |
| CCCNC(=O)[C@@]1(c2ccc([N+](=O)[O-])cc2)CC(=O)N(CC23CC4CC(CC(C4)C2)C3)[C@@H]1c1ccc(CO)cc1I | 0.441 | 0.563 | 0.195 | 1.58 (inactive) | 0.193 | 0.588 | 0.27 | 0.236 | 0.0305 | 0.655 | 0.0836 | -3.32 | 0.152 | 0.838 | 0.94 | -0.0303 | 0.166 | 0.431 | -0.421 | 0.695 |
| CC(C)N1C(=O)c2ccccc2[C@](C)(C(=O)NC2CC2)[C@@H]1c1ccc(CO)cc1 | 0.173 | 0.0976 | 0.151 | -0.0713 (inactive) | 0.13 | 0.821 | -0.415 | 0.507 | 0.33 | 0.926 | 0.591 | -0.479 | 0.0197 | 0.391 | -0.34 | -0.096 | -0.138 | 0.214 | 0.507 | 0.931 |
| CC(C)(C)OC(=O)CC[C@]1(C(=O)NCC(O)CO)N=C(c2ccc(OCCCO)cc2)O[C@H]1c1ccccc1CN=[N+]=[N-] (stereo not given in full) | 0.982 | 1.27 | 1.33 | 0.121 (inactive) | 1.5 | 0.554 | -0.256 | 0.676 | -0.0583 | 0.487 | 0.29 | 1.15 | -0.167 | 2.52 | 0.909 | 0.25 | 0.541 | -0.524 | 3.82 | 2.42 |
| CC(C)(C)OC(=O)CC[C@@]1(C(N)=O)N=C(c2ccc(OCCCO)cc2)O[C@@H]1c1ccccc1N=[N+]=[N-] | 1.73 | 0.751 | 0.83 | -0.809 (inactive) | 1.46 | 1.22 | -0.0882 | 0.616 | -0.103 | 0.988 | 1.2 | 3.02 | -0.038 | 1.03 | 0.774 | -0.0125 | 0.0796 | -0.504 | 1.12 | 1.22 |
| CN(C)CCCCCCNC(=O)[C@@H]1C[C@@H]2C(=O)N[C@@H](Cc3ccccc3)C(=O)N2[C@@H]1c1cccc(OCCO)c1 | 1.12 | 0.182 | 0.635 | -0.326 (inactive) | 0.393 | 1.31 | 0.464 | 0.721 | 0.872 | 0.728 | 1.39 | 1.73 | 0.637 | -0.345 | -0.287 | -0.0472 | 0.0756 | 0.109 | 1.93 | 2.64 |
| O=C(NCc1ccccc1)[C@@H]1c2ccccc2C(=O)N(C2CCCCC2)[C@H]1c1ccc(CO)cc1 | 0.88 | -0.709 | 0.0028 | 0.365 (inactive) | 0.686 | 0.0662 | -0.241 | 0.707 | -0.327 | -0.224 | 1.47 | -0.166 | -0.379 | -0.576 | -0.545 | -0.104 | -0.247 | -0.282 | 0.089 | -0.09 |
